The results in this text go back to PubChem BioAssay AID2314 (National Center for Advancing Translational Sciences (NCATS), 2010).

About 37,000 (12%) of roughly 300,000 compounds were called active. For the sample, actives were picked, then their nearest neighbours and some compounds at random. A number with no mark means an inactive call. Rule as the data show it: active = max response mostly above about 13% (no sharp cut-off); inactive = mostly below about 14%.

A short description of this test: Cycloheximide Counterscreen for Small Molecule Inhibitors of Shiga Toxin. Also: read at 38.3 µM for the half of the compounds with a filed dose; 0% is about no effect. As to conditions: cell reporter, cycloheximide protein synthesis inhibition counterscreen; hits give high values. Background: The purpose of a counterscreen is to sort out artefacts and off-target activity.
Consider `C=CCNc1nc(N)c(C(=C(C#N)C#N)c2ccccc2)s1`, for which the max response was 1.38%.
Regarding `O=C(NCCCn1ccnc1)Nc1ccc(Cl)cc1Cl`, the max response was -6.88%.
As to `CC(=O)Nc1ccc(NC(=O)C2CCCN(S(=O)(=O)c3ccc(Cl)cc3)C2)cc1` (stereo not given), the max response is -5.06%.
As for `COc1ccc(C)cc1NC(=O)CSc1ccc(Cl)cc1`, the max response was 2.38%.
Take `N#C/C(=C/c1ccc(-c2ccccc2[N+](=O)[O-])o1)C(=O)NCCN1CCCCC1`: the max response was 2.31%.
On to `Cc1ccccc1N1CCN(Cc2nc(Cc3ccccc3F)no2)CC1`, for which the max response was -1.36%.
Turning to `O=C(N/N=C/c1sc(N2CCCCC2)nc1-c1cccs1)c1cccnc1`, the max response was 20.6% (active).
The result for `COc1cccc(C(=O)NNS(=O)(=O)c2ccc(F)cc2)c1` reads 11.3%.
The result for `CCOc1ccc(OCC)c(-c2c(=O)n(OCc3ccc(Cl)cc3)c3ccccc3[n+]2[O-])c1` reads -2.89%.
For `CC1CCN(C(=S)c2ccc(-c3ccc(Cl)cc3Cl)o2)CC1`, the max response was 8.41%.
The result for `Cc1ccc(CS(=O)(=O)CCC(=O)NCc2ccc(F)cc2)cc1` reads -2.44%.
For the molecule `O=C(c1cccc(N2CCCC2=O)c1)N1CCOCC1`, the max response is -1.05%.
The result for `COc1ccc(CNC(=O)[C@H](Cc2c[nH]c3ccccc23)NC(C)=O)cc1OC` reads -3.86%; that for `Cc1ccc(Cl)c(OCC(=O)NN2CCN(C)CC2)c1`, -2.49%.
Turning to `CC1=NN(/C(=N\c2nnc(C)s2)Nc2ccccc2)[C@H](c2ccc(C)cc2)S1`, the max response is -0.911%.
As for `CC(C)c1ccc(NC(=S)NNc2ccc(Cl)c(C(=O)O)c2)cc1`, the max response is 38% (active).
Regarding `CC(C)Cn1c(N)c(C(=O)COC(=O)CN2C(=O)C3CC=CCC3C2=O)c(=O)n(C)c1=O` (stereo not given), the max response was 1.25%.
The result for `C/C(=N\NC(=O)c1ccc(C)cc1)C1C(=O)c2ccccc2C1=O` reads 23.4% (active); that for `O=S(=O)(NC1CCCCC1N1CCCCC1)c1ccc(Cl)cc1` (stereo not given), -6.15%.
`CCN(CC)c1ccc2c(Nc3ccccc3)c(C=O)c(=O)oc2c1`: the max response was 17.7% (active).
Next, `COc1ccccc1C(=O)NC(=S)NC12CC3CC(CC(C3)C1)C2`: 13.4%.
Regarding `Cc1nn(CC(=O)NC2CCCCC2)c(=O)c2cccn12`, the max response is 10.6%.
On to `COc1ccc(Cc2nnc(N/N=C/c3ccccc3O)[nH]c2=O)cc1OC`, for which the max response was -1.41%.
Consider `O=C(NCCCn1ccnc1)c1ccccc1F`, for which the max response was 1.63%.
Take `CC(C)c1ccc(NC(=O)C2CCCN(S(=O)(=O)c3cccnc3)C2)cc1` (stereo not given): the max response is 5.83%.
For the molecule `CN(C)c1ccc(/C=C/C(=O)c2ccc(O)cc2)cc1[N+](=O)[O-]`, the max response is 61.3% (active).
Next, `Cc1cc(C(=O)NC2CCCc3c2cnn3-c2cccc(C)c2C)c(C)o1` (stereo not given): 0.915%; `CCC(=O)N1c2ccc(S(=O)(=O)NCc3ccco3)cc2CC1C` (stereo not given): 19.8%.
The result for `CC(=O)c1sc(NC(=O)C2=NN(c3ccccc3)C(=O)CC2)nc1C` reads -0.878%.
`O=C(Nc1ccnn1C1CCN(Cc2cccc(OCCO)c2)CC1)C1CCCC1`: the max response was -3.51%.
For the molecule `Cn1c(SCc2nc3ccccc3s2)nnc1-c1ccc2c(c1)OCO2`, the max response was 39.5% (active).
The result for `CC1CCN(C(=O)Cn2cc(C(=O)c3ccco3)c3ccccc32)CC1` reads 23% (active); that for `O=C(NC(=S)Nc1ccc(NC(=O)c2cccs2)cc1)c1ccc([N+](=O)[O-])cc1`, 0.608%.
Consider `O=C(CSc1nnc(CNC(=O)c2ccc(F)cc2)o1)Nc1ccc2c(c1)OCO2`, for which the max response was -1.02%.
On to `COc1ccc(/C=C(/NC(=O)c2ccccc2)C(=O)Nc2cccc(C(=O)O)c2)cc1`, for which the max response was -3.46%.
Consider `Cc1ccccc1-c1nnc(SCC(=O)NCc2ccc3c(c2)OCO3)n1C`, for which the max response is -2.35%.
Next, `Cc1cc(-c2csc(N)n2)c(C)n1Cc1ccccc1`: 22.9% (active).
`O=C(O)CCn1c(Cc2ccccc2)nc2ccccc21`: the max response was -1.08%.
Consider `COc1ccc(C(CNCC(=O)Nc2ccccc2F)N(C)C)cc1` (stereo not given), for which the max response was -2.53%.
As for `COc1ccc(CC(=O)N2N=C(C)CC2(O)C(F)(F)F)cc1` (stereo not given), the max response was 15.5%.
With `Fc1ccc2nc(N3CCCCC3)sc2c1`, the max response was 29.6% (active).
The result for `CC1CCN(CCCNC(=O)CN2C(=O)CSc3ccc(S(=O)(=O)N4CCCCC4)cc32)CC1` reads -0.237%.
`O=C(Nc1ccc(N2CCOCC2)nc1)c1c(F)cccc1F`: the max response was 47.6% (active).
Turning to `C[C@@H]1C(c2ccc(F)cc2)=NN(c2ccc(Br)cc2)[C@H]1C(=O)N1CCOC1=O`, the max response is -1.82%.
The result for `O=C(O)c1cc2c(cc1NC(=O)c1c(F)cccc1Cl)OCCCO2` reads -4.07%; that for `NC(=O)c1c(NC(=O)c2ccccc2)sc2c1CCCC2`, 31.6% (active); that for `COc1ccc(NC(=O)c2cn(CCC#N)nc2-c2ccc([N+](=O)[O-])cc2)cc1`, -3.78%.
`COc1ccccc1C1C(C#N)=C(N)Oc2c1c(-c1ccccc1)nn2-c1ccccc1` (stereo not given): the max response was 10.5%.
For `OC(CNCC1CCCO1)Cn1c2ccc(Br)cc2c2cc(Br)ccc21` (stereo not given), the max response is -6.3%.
Regarding `CCOc1ccc2nc(NCCNC(=O)C(C)(C)C)c(C)cc2c1`, the max response is 3.67%.
As for `CCNc1ccc(C(=O)OCC(=O)N2c3ccccc3NC(=O)C2(C)C)cc1[N+](=O)[O-]`, the max response is -4.72%.
Take `COc1ccc(C(=O)COC(=O)c2ccc3ccccc3n2)cc1`: the max response was 20.4% (active).
As for `Cc1ccccc1NC(=O)NCc1ccco1`, the max response was 9.11%.
Take `O=c1c(Cl)c(NCc2ccc(F)cc2Cl)cnn1C12CC3CC(CC(C3)C1)C2`: the max response is -2.73%.
In the case of `Cc1cc(C(=O)NNC(=S)Nc2ccccc2C)cs1`, the max response was 34.5% (active).
Next, `Cc1cccc([C@@H]2[C@@H]3C(=O)N(C)C(=O)[C@@H]3[C@@H]3C(=O)Nc4ccccc4C(=O)N23)c1`: 1.14%.
As to `COc1ccc(-c2nn(-c3ccccc3)cc2/C=C\C(=O)N2CCOCC2)cc1[N+](=O)[O-]`, the max response was -1.53%.
As for `CNc1nc(-c2ccccc2)cc(-c2ccccc2)n1`, the max response was -1.91%.
Turning to `Cc1ccc(-n2nc(C)c(/C=N/NC(=O)c3cccs3)c2Cl)cc1`, the max response was 41.5% (active).
For `Cc1cc(C)c([N+](=O)[O-])cc1-c1ccc(/C=N/NC(=O)c2nonc2N)o1`, the max response is 8.92%.
`COCCNC(=O)c1ccc2nc(Cc3ccc(OC)c(OC)c3)oc2c1`: the max response is 32% (active).
For the molecule `COc1ccc(Cc2nc3ccc(C(=O)NCC4CCOCC4)cc3o2)cc1OC`, the max response was 23.6% (active).
For `Oc1c(C=Nc2cccc3nsnc23)ccc2ccccc12`, the max response is 16.7% (active).
As to `COc1ccc(-c2nnc3n2CCCCC3)cc1`, the max response was -0.714%.
Take `CC1=CC(=C(C#N)c2nc3ccccc3s2)C=C(C)N1c1ccc(F)cc1F`: the max response was 11.6% (active).
For the molecule `CCCOc1cccc(C(=O)NCCCNC(=O)c2cccnc2)c1`, the max response was -1.77%.
The result for `Cc1cc(Cl)ccc1C(=O)C1CCCN(C(=O)CCN2CCCO2)C1` (stereo not given) reads -2.88%.
The result for `O=C(NCCCN1CCN(c2ccc(F)cc2)CC1)Nc1ccc([N+](=O)[O-])cc1` reads 5.85%; that for `Cc1cccc(C)c1OCC(=O)NC(Cc1c[nH]c2ccccc12)C(=O)O` (stereo not given), -0.482%.
Next, `CCOc1ccccc1NC(=O)CCS(=O)(=O)c1cccc2nsnc12`: -6.23%.
In the case of `COc1ccc(C(=O)C[n+]2ccc(N)c(C)c2C)cc1`, the max response was -5.16%.
For the molecule `Cc1ccc(C(=O)c2coc3ccc(O)c(CN(C)C)c23)cc1`, the max response is -0.656%.
Turning to `CC(Sc1nnc(-c2ccccc2F)n1C1CC1)C(N)=O` (stereo not given), the max response is -2.7%.
As to `COc1ccc(N2CCC(N3CCN(C)C(CCO)C3)CC2)cc1` (stereo not given), the max response is -1.24%.
In the case of `COc1ccccc1OC(C)C(=O)Nc1ccc(S(=O)(=O)Nc2nccs2)cc1` (stereo not given), the max response was -6.41%.
As for `O=C(CN1CCN(S(=O)(=O)c2cc(Cl)ccc2Cl)CC1)c1ccc(O)c(O)c1`, the max response is 6.66%.
As to `CC(=O)N1CCc2cc(S(=O)(=O)NC3CCCCC3)ccc21`, the max response is -2.05%.
The result for `O=C(C1CCCO1)N(c1ccc(F)cc1)C1C=CS(=O)(=O)C1` (stereo not given) reads -9.85%.
Consider `O=C(CSc1nc2nccnc2c(=O)n1Cc1cccs1)Nc1ccccc1F`, for which the max response was 18.8%.
Turning to `Cn1cc(CCC(=O)NC2CC2)c2ccccc21`, the max response is -2.88%.
`Cc1cccc2c1N(CCOc1ccccc1)C(=O)C2=O`: the max response was 8.28%.
`Cc1sc2nc(SCCO)n(-c3ccccc3)c(=O)c2c1C`: the max response was 1.18%.
`CC(=O)NCCC(=O)Nc1cc(S(=O)(=O)N2CCCCC2)ccc1Oc1cccc(C)c1`: the max response was -3.52%.
In the case of `CN1C(=O)[C@H]2[C@@H](C3CC3)N3C(=O)CN(Cc4ccccc4)C(=O)[C@@]3(C)[C@H]2C1=O`, the max response is -0.826%.
Next, `CC(C)CCN(C(=O)c1csnn1)C(C(=O)NC1CCCC1)c1ccccc1` (stereo not given): -2.45%; `Cc1ccc(C(=O)N/C(=C/c2cccs2)C(=O)N2CCCCC2)cc1`: 13.7%; `O=C(Nc1ccccc1)Nc1nc2ccccc2s1`: 37.9% (active).
Consider `CCCNC(=S)N1CCCC(c2nc3ccccc3[nH]2)C1` (stereo not given), for which the max response was -2.62%.
Take `O=C(CSc1nnc(-c2c[nH]c3ccccc23)n1-c1ccc(F)cc1)NCc1ccco1`: the max response is 11.7% (active).
For `CCc1ccc2nc(N(CCCN(C)C)C(=O)c3ccc4c(c3)OCCO4)sc2c1`, the max response is 1.67%.
The result for `CCOC(=O)c1cc2n(c1N)-c1ccccc1C2=O` reads 16.1% (active).
Turning to `CC(=O)Oc1ccc(C(=O)Nc2nccs2)cc1`, the max response is 11.1%.
Take `CCOc1ccc(NC(=O)c2nc(SCC)ncc2Cl)cc1`: the max response is -5.84%.
Turning to `Cc1ccc(OCC(=O)N2CCN(C(=O)c3cccnc3)CC2)cc1`, the max response is -5.2%.
Take `CC(=O)N(CCCN(C)C)c1nc2ccc(C)cc2s1`: the max response was 7.76%.
